# Measured values from PubChem BioAssay AID2685 (National Center for Advancing Translational Sciences (NCATS), 2010).
# About 2,100 (0.66%) of roughly 320,000 compounds were called active. About 53% were inconclusive and are not listed. This is one part of a sample in which actives are shown more often than they occur. Calls come from the whole dose curve; as a rule, active = well fitted inhibition curve with a large enough effect in the signal ratio, with a control signal flat (not every such curve was filed as active); inconclusive = small, poorly fitted or top-dose-only effect, or effect the other way, or a change in a side signal; inactive = flat fitted curve, though single readings scatter; the % refers to the signal ratio.
# Test: qHTS Assay for Lipid Storage Modulators in Drosophila S3 Cells;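 for cell number change: cells counted by Cell Tracker Red CMTPX staining in the red channel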
# Details: BODIPY lipid droplet fluorescence, 18-24 h, cells fed with added oleic acid; cell number change: measured here: cell count max response; series mostly up to 46.1 µM
# Method in brief: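 Drosophila S3 cells loaded with oleic acid (400 uM, as added) and compounds at several concentrations; lipid droplets imaged by 488-nm laser-scanning cytometry, 500–530 nm intensity and object ratio to cell channel. Percent activity normalized to 20 uM Triacsin C.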
# Potency is the fitted concentration of half-maximal effect.
Structure (SMILES),Potency,cell number change
O=CN1CCN(C(=O)c2ccccc2Cl)CC1,16.4 µM (active),-3.9%
Cc1cc(C)c(OCC(=O)Nc2ccc(S(=O)(=O)N3CCOCC3)cc2)c(C)c1,2.31 µM (active),10.8%
Cc1cc[n+]2c3c(cccc13)CCC2,inactive,21.6%
Cc1ccc(NC(=O)Cn2c(=O)n(CCC(=O)NC3CCN(Cc4ccccc4)CC3)c(=O)c3ccccc32)cc1,inactive,3.62%
COc1ccc(C(=O)/C=C/c2ccc(O)cc2)cc1,inactive,-17.3%
O=S(=O)(NC1CC1)c1ccc(S(=O)(=O)N2CCC3(CC2)OCCO3)cc1,inactive,0.569%
OCCCNc1ncnc2oc(-c3ccccc3)c(-c3ccccc3)c12,inactive,13.3%
CC(=O)NCC1CCCN(C(=O)c2oc3c(F)cccc3c2C)C1 (centres undefined),inactive,-13.1%
O=C(O)CCN=CC1=C(O)CC(c2ccccc2)CC1=O (centres undefined),1.03 µM (active),15.8%
CC(C)COc1ccccc1C(=O)NC(CO)C(=O)O (centres undefined),inactive,-5.46%
CC(C)(C)c1cc(OC(=O)c2ccncc2)ccc1O,inactive,-10.2%
CCOC(=O)CSc1ccc(S(=O)(=O)N(C)C2CCCCC2)cc1[N+](=O)[O-],25.9 µM (active),-12.4%
O=C(CN1C(=O)CCS(=O)(=O)c2ccccc21)Nc1cccc(F)c1,23.1 µM (active),3.53%
O=C(CCNS(=O)(=O)c1ccc(Cl)cc1)N1CCN(Cc2ccccc2)CC1,inactive,-14.8%
CC1(C)c2ssc(=S)c2-c2ccccc2N1C(=O)c1ccco1,8.2 µM (active),1.38%
Nc1c(Cl)cc(C2=NCCn3nc4cc([N+](=O)[O-])ccc4c32)cc1Cl,5.17 µM (active),13.3%
Cc1cc(C(=O)OCC(=O)NC2CCC(C)CC2)c(C)o1 (centres undefined),inactive,1.2%
Cc1ccccc1CNC(=O)CCC(=O)N1CCOc2ccc(Cl)cc21,inactive,5.19%
CC1CCCN(S(=O)(=O)c2ccc(NC(=O)CN3CCCCC3)cc2)C1 (centres undefined),inactive,-3.44%
Cc1ccc(Nc2cc(C)nc(-c3ccccc3)n2)cc1,inactive,
O=C1C(Cl)=C(N2CCOCC2)C(=O)N1c1ccccc1F,inactive,-18.5%
CSc1ccccc1OCc1cc(C(=O)N(C)CC2COCCO2)no1 (centres undefined),inactive,5.77%
COC(=O)c1ccccc1NC(=O)COC(=O)CO/N=C(\C)c1ccc2c(c1)OCO2,inactive,-2.37%
COc1ccc(S(=O)(=O)N2CCCCC2)cc1NC(=O)CNc1ccc(F)cc1C,inactive,11.8%
CCOCCn1c(N2CCCC2)nc2c1c(=O)n(C)c(=O)n2C,inactive,-1.35%
O=C(Nc1nccs1)c1ccc(-c2ccc(Cl)cc2Cl)o1,inactive,-16.9%
N/C(=N\OC(=O)c1cccc2ccccc12)c1ccncc1,inactive,1.71%
COc1ccc(N=C2S/C(=C\c3cc(C)n(C)c3C)C(=O)N2C)cc1,inactive,20.4%
Cc1nn2c(=O)cc(COC(=O)c3ccc(NC(=O)C(C)(C)C)cc3)nc2s1,3.66 µM (active),7.59%
CC12COC3(C(=O)Nc4nccs4)CC1CCC32C (centres undefined),inactive,20.9%
